From PubChem BioAssay
Rows were chosen to be rich in hits. Some 4.3% of all compounds tested hit in one or more screens of this group.
KKLEB tox = CF airway cell cytotoxicity counter-screen | KKLEB CF airway cells viability, ATPlite luminescence, overnight; active compounds read low; cells stimulated with P. aeruginosa culture filtrate | 360,000 tested, 0.36% active | activity change (cytotoxicity), % at 5 µM;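 active = corrected activity change at or below -50% at 5 µM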
Peg3 promoter = Peg3 promoter activity inhibition; inhibition, % at 20 µM; HeLa PEG-Prom luciferase reporter, luminescence, overnight; AID 588405; 360,000 tested, 1.7% active;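 active = inhibition of at least 50% at 20 µM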
CHOP inhibitor = inhibitors of CHOP induction in ER stress response | 220,000 tested, 3.8% active | AID 2732 | inhibition, % at 10 µM | CHO-K1 CHOP-promoter luciferase, tunicamycin-induced, 15-18 h;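 active = compounds that reduced the stress-induced luciferase reporter signal by more than about 70% of percent inhibition, limit read from the data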;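 note: 0% = tunicamycin plus vehicle and 100% = wells without tunicamycin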
TRPM1 prom inh = inhibitors of MITF-driven TRPM1 promoter in melanoma cells. 330,000 tested, 0.83% active. inhibition, % at 12.5 µM. SK-MEL-5 TRPM1 promoter luciferase, 24 h;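 active = mean inhibition across replicates of 60% or more, whatever share of single replicates reaches that level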
HIF-2a block = HIF-2a inhibition | 786-0 RCC cells HIF-2a reporter, luciferase luminescence, overnight | inhibition, % at 18.8 µM | 360,000 tested, 0.72% active | AID 624352;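 active = inhibition of the luminescence signal of 40% or more relative to plate controls, in a single-dose primary screen at 18.75 µM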
CF NFkB block = inhibitors of cystic fibrosis induced NF-kB. inhibition, % at 5 µM. KKLEB NF-kB-GFP reporter, PAF-induced, GFP fluorescence overnight. 360,000 tested, 0.86% active;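 active = at least 50% inhibition at 5 µM, scaled per plate between neutral and stimulator controls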;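 note: PAF is a Pseudomonas aeruginosa culture filtrate used as stimulus; plate controls were PAF-stimulated DMSO wells for no effect and unstimulated DMSO wells for full effect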
Numbers without * were called inactive; . = no result given.

SMILES | KKLEB tox | Peg3 promoter | CHOP inhibitor | TRPM1 prom inh | HIF-2a block | CF NFkB block
O=S(=O)(Nc1cccc2cccnc12)c1ccc(S(=O)(=O)N2CCCC2)cc1 | 14 | 50* | -33 | 13 | 7 | -13
Cc1cccc(Nc2nc(N)c([N+](=O)[O-])c(N3CCN(C)CC3)n2)c1 | -4 | 15 | 4 | 3 | 7 | 6
CCOC(=O)c1sc2ccccc2c1OC(=O)c1ccccc1 | 11 | -3 | 81* | -4 | -11 | -7
Cc1nc(Cc2nnc(SCC(=O)N3c4ccccc4NC(=O)C3(C)C)o2)cs1 | 12 | 10 | . | . | 1 | -12
O=C(Nc1ccc(S(=O)(=O)N2CCCC2)cc1)C1CC(=O)N(CCc2ccccc2)C1 (stereo unspecified) | -8 | 9 | . | . | 14 | 4
Cc1ccc(S(=O)(=O)N(C)C)cc1NC(=O)c1cc(S(=O)(=O)N2CCCCC2)ccc1N1CCOCC1 | -12 | 5 | . | 7 | 6 | 13
O=C(O)CC/C(=N/NC(=O)c1ccc(-c2ccccc2)cc1)c1ccccc1 | -6 | -12 | . | -5 | 5 | -23
COC(=O)c1cc(S(=O)(=O)NCCc2ccc(C)cc2)c[nH]1 | 7 | 1 | . | 6 | 19 | 1
CC(C)c1ccc(-c2nnn(CCC(=O)O)n2)cc1 | 3 | 31 | 48 | 87* | 89* | -10
O=C(Nn1c(-c2ccc(Br)cc2)nc2ccccc2c1=O)c1ccncc1 | 17 | 3 | 8 | 2 | -6 | -11
CCOC1=C2[C@@H](CN(S(=O)(=O)c3ccc(C)cc3)[C@H]2c2cccc3ccccc23)[C@H]2C(=O)N(C3CCCCC3)C(=O)[C@H]2C1 | 0 | 4 | . | . | -17 | 0
O=C1C=C(c2ccc3[nH]ccc3c2)C[C@@H](c2ccc(Cl)cc2)C1 | 0 | -20 | . | 5 | -42 | 18
O=C(O)c1cccc(NC(=S)NC(NC(=O)c2cccc([N+](=O)[O-])c2)C(Cl)(Cl)Cl)c1 (stereo unspecified) | -7 | -6 | -12 | 25 | -6 | 8
Cn1c(NCc2ccccc2)nc2c1c(=O)n(Cc1ccc(Br)cc1)c(=O)n2C | 0 | 51* | 72* | 9 | 25 | 2
O=C(CCN1C(=O)/C(=C\c2ccccc2F)SC1=S)N1CCCCC1 | 0 | 104* | . | -21 | 8 | 96*
COc1cc(/C=N/N=C(N)N)ccc1OCc1ccccc1Cl | -4 | 102* | 57 | -1 | -49 | -11
NC(=O)CC(NC(=O)Cc1cccc2ccccc12)c1ccc(N2CCN(c3ccc(F)cc3)CC2)c([N+](=O)[O-])c1 (stereo unspecified) | 13 | 12 | 94* | 0 | 15 | -25
CN(C)S(=O)(=O)c1cccc(NC(=O)COC(=O)/C=C/c2ccc([N+](=O)[O-])cc2)c1 | 2 | 1 | 0 | 5 | 18 | -6
O=C1Nc2ccccc2C(=O)C1(Cl)Cc1ccccc1 (stereo unspecified) | 7 | 20 | 77* | 15 | 19 | 9
CC(C)N1CCc2c(sc(NC(=O)c3ccc(C(=O)c4ccccc4)cc3)c2C(N)=O)C1 | -13 | 59* | . | 3 | 7 | 7
O=C1NC(=O)C(=C2CCOC2=O)N1 | 3 | 4 | . | . | 7 | -13
COCCNc1nc(NCc2ccc(NC(C)=O)cc2)c2sc(-c3ccccc3)cc2n1 | -54* | 25 | . | . | -28 | -38
CCc1nc2ccc(C(=O)NCCCn3ccnc3)cn2c1N(C)CCCc1ccccc1 | -5 | 11 | . | . | 9 | -1
COC(=O)c1ccccc1NC(=O)c1sc(N)nc1C | 2 | -22 | 8 | 0 | -2 | -15
Cc1cc(Oc2nc3c(C)cccn3c(=O)c2/C=C(\C#N)S(=O)(=O)c2ccccc2)ccc1Cl | -9 | 68* | 56 | 10 | 21 | 26
SMILES | KKLEB tox | Peg3 promoter | CHOP inhibitor | TRPM1 prom inh | HIF-2a block | CF NFkB block
COc1ccc(-c2csc(C(NC(C)=O)c3cccc(F)c3)n2)cc1 (stereo unspecified) | 3 | 1 | . | . | -43 | -33
O=C(C1CCN(S(=O)(=O)c2cccc3nsnc23)CC1)N1CC=C(c2ccccc2)CC1 | -1 | 11 | 47 | 12 | 18 | 6
Nc1cc2c3ccccc3ccc2c2ccccc12 | -78* | 72* | . | -2 | -318 | 88*
Cc1ccc(S(=O)(=O)Nc2ccc(O)c3ccccc23)c(C)c1 | 1 | 12 | . | 29 | 10 | 39
CCCCCOc1ccc(NC2=CC(=O)CCC2)cc1 | 15 | -4 | . | -7 | -40 | -20
CC(C)(C)OC(=O)NCCCCCNC(=O)c1[nH]cnc1C(=O)Nc1ccc(Cl)cc1 | -45 | 29 | . | 44 | 0 | 26
FC(F)(F)c1cc(-c2ccccc2)nc(NCc2cccs2)n1 | 1 | 15 | 75* | 6 | 17 | 9
Cc1ccc(NC(=O)CCC(=O)OCC(=O)c2ccc(-c3ccccc3)cc2)cc1 | -6 | -15 | 85* | 0 | -18 | 17
Cc1nnc(NCc2n[nH]c(=O)c3ccccc23)c2ccccc12 | 4 | 106* | 55 | 20 | -42 | -9
CC(=NNC(=S)N1CC2CCC(CC2)C1)c1ccccn1 | 6 | -106 | . | . | -115 | -11
CCOc1ccc(S(=O)(=O)n2cc(-c3ccc(F)cc3)c(N)n2)cc1 | 2 | 21 | 95* | -11 | -27 | -11
O=C(CCl)c1ccc2c(c1)CCN2C(=O)C1CC1 | . | . | 109* | . | . | .
COC(=O)c1sc(-c2ccc(C(C)(C)C)cc2)cc1NC(=O)CSCC(=O)O | 8 | -47 | 77* | -22 | -65 | 27
COc1ccccc1C(=O)Nc1c(C(=O)N(CCN(C)C)Cc2ccco2)oc2ccccc12 | -31 | 92* | . | -3 | -3 | 13
CC1Cc2ccccc2N1C(=O)COC(=O)c1c2c(nc3ccccc13)CCCCC2 (stereo unspecified) | -6 | 51* | -15 | -2 | -25 | 43
O=C(NS(=O)(=O)c1ccc2ccc(S(=O)(=O)NCCSc3ccccc3)cc2c1)c1cccc2ccccc12 | . | . | . | . | 1 | .
COc1cc(/C=C2/NC(=O)NC2=O)cc(Br)c1OCc1ccccc1 | 0 | -4 | 94* | -6 | -5 | -16
c1ccc(N2CCN(c3cccc(-c4cc5ccccc5s4)n3)CC2)nc1 | 1 | 0 | . | . | 5 | 9
O=C(c1ccc([N+](=O)[O-])s1)N1CCCc2ccccc21 | -6 | -7 | . | 70* | -15 | 5
COc1ccc(Cl)cc1NC(=S)NC1CCCC1 | 0 | 11 | . | -1 | 7 | 7
COCCn1c(SC(C)C(=O)Nc2ccc(N3CCOCC3)cc2)nnc1-c1ccncc1 (stereo unspecified) | 4 | 7 | . | -2 | -8 | 8
COc1ccc(C(N)c2csc(Nc3cc(Oc4ccccc4)ncn3)n2)cc1 (stereo unspecified) | 7 | 12 | . | . | -1 | 34
COc1cc(N=Nc2ccc(Br)cc2)cc(C=O)c1O | -46 | 49 | . | . | -72 | 85*
C=CCSC1=N/C(=C\c2ccc(C)o2)C(=O)S1 | -10 | 5 | 72* | 19 | 6 | 7
CS(=O)(=O)N(CCC#N)Cc1ccc(/C=C2\C(=O)Nc3ccccc32)o1 | -6 | 16 | 21 | -8 | 18 | 50*
